Measured values as given in paper PMC5540273 (PLoS ONE, 2017).
“And” between values parts separate entries of the source, which are not always exact repeats. Equal values may be shown once. Read-outs that look alike come from different tables or passages of the source.

Tests used:
AMPK-alpha2 = test system: T1, AMPK-alpha2; settings: concentration: 1 μM, replicates: in singlicate, n = 1
T1 construct: gene PRKAA2

ANKK1 = settings: concentration: 1 μM, replicates: in singlicate, n = 1
ARK5 = test system: T2, ARK5; settings: concentration: 1 μM, replicates: in singlicate, n = 1
T2 construct: gene NUAK1

ASK1 = test system: T3, ASK1; settings: concentration: 1 μM, replicates: in singlicate, n = 1
T3 construct: gene MAP3K5

ASK2 = test system: T4, ASK2; settings: concentration: 1 μM, replicates: in singlicate, n = 1
T4 construct: gene MAP3K6

AURKA = settings: concentration: 1 μM, replicates: in singlicate, n = 1
AURKB = settings: concentration: 1 μM, replicates: in singlicate, n = 1
AURKC = settings: concentration: 1 μM, replicates: in singlicate, n = 1
AXL = settings: concentration: 1 μM, replicates: in singlicate, n = 1
BIKE = test system: T5, BIKE; settings: concentration: 1 μM, replicates: in singlicate, n = 1
T5 construct: gene BMP2K

BLK = settings: concentration: 1 μM, replicates: in singlicate, n = 1
BMPR1A = settings: concentration: 1 μM, replicates: in singlicate, n = 1
BMPR2 = settings: concentration: 1 μM, replicates: in singlicate, n = 1
BMX = settings: concentration: 1 μM, replicates: in singlicate, n = 1
BRAF = settings: concentration: 1 μM, replicates: in singlicate, n = 1
BRK = test system: T6, BRK; settings: concentration: 1 μM, replicates: in singlicate, n = 1
T6 construct: gene PTK6

BRSK1 = settings: concentration: 1 μM, replicates: in singlicate, n = 1
BRSK2 = settings: concentration: 1 μM, replicates: in singlicate, n = 1
BTK = settings: concentration: 1 μM, replicates: in singlicate, n = 1
BMPR1B = settings: concentration: 1 μM, replicates: in singlicate; n = 1
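Note: KINOMEscan kinase panel screen.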

CC(C)(CN)c1nc(-c2ccc(Cl)c(O)c2)c(-c2ccncc2)[nH]1.O=C(O)C(F)(F)F [SB-477794]
%Inh (AMPK-alpha2; 1 µM): 15% and 13% | %Inh (ANKK1; 1 µM): 0% and 1% | %Inh (ARK5; 1 µM): 19% and 0% | %Inh (ASK1; 1 µM): 19% and 0% | %Inh (ASK2; 1 µM): 1% and 3% | %Inh (AURKA; 1 µM): 8% and 0% | %Inh (AURKB; 1 µM): 31% and 15% | %Inh (AURKC; 1 µM): 0% and 30% | %Inh (AXL; 1 µM): 5% and 13% | %Inh (BIKE; 1 µM): 0% and 21% | %Inh (BLK; 1 µM): 98.2% and 98% | %Inh (BMPR1A; 1 µM): 37% and 47% | %Inh (BMPR2; 1 µM): 32% and 33% | %Inh (BMX; 1 µM): 0% and 40% | %Inh (BRAF; 1 µM): 97.8% and 98.5% | %Inh (BRK; 1 µM): 99.7% and 99.6% | %Inh (BRSK1; 1 µM): 0% and 20% | %Inh (BRSK2; 1 µM): 0% and 22% | %Inh (BTK; 1 µM): 43% and 71%

Cl.Cl.Cl.Fc1ccc(-c2ncn(C3CCNCC3)c2-c2ccnc(Nc3ccccc3)n2)cc1 [SB-238039]
%Inh (AMPK-alpha2; 1 µM): 17% and 0% | %Inh (ARK5; 1 µM): 9% and 10% | %Inh (ASK1; 1 µM): 34% and 1% | %Inh (AURKA; 1 µM): 16% and 36% | %Inh (AURKB; 1 µM): 25% and 0% | %Inh (AURKC; 1 µM): 0% and 19% | %Inh (AXL; 1 µM): 0% and 44% | %Inh (BIKE; 1 µM): 0% and 9% | %Inh (BLK; 1 µM): 56% and 27% | %Inh (BMPR2; 1 µM): 42% and 11% | %Inh (BRAF; 1 µM): 19% and 0% | %Inh (BRK; 1 µM): 0% and 19% | %Inh (BRSK1; 1 µM): 0% and 29% | %Inh (BRSK2; 1 µM): 7% and 9% | %Inh (BTK; 1 µM): 0% and 9%

CN1c2ccc(NCc3ccc(F)cc3)cc2-c2c(cnn2C)S1(=O)=O
%Inh (AMPK-alpha2): 0% | %Inh (ANKK1): 0% | %Inh (ARK5): 0% | %Inh (ASK1): 0% | %Inh (ASK2): 0% | %Inh (AURKA): 0% | %Inh (AURKB): 14% | %Inh (AURKC): 0% | %Inh (AXL): 0% | %Inh (BIKE): 0% | %Inh (BLK): 0% | %Inh (BMPR1A): 0% | %Inh (BMPR1B): 1% | %Inh (BMPR2): 0% | %Inh (BMX): 0% | %Inh (BRAF): 17% | %Inh (BRK): 0% | %Inh (BRSK1): 0% | %Inh (BRSK2): 0% | %Inh (BTK): 0%

Cc1c(Cn2c(C)nn3c(=O)cc(N4CCOC(C)C4)nc23)cccc1C(F)(F)F (centres unmarked) [GSK2344444]
%Inh (AMPK-alpha2): 0% | %Inh (ANKK1): 0% | %Inh (ARK5): 10% | %Inh (ASK1): 1% | %Inh (ASK2): 8% | %Inh (AURKA): 0% | %Inh (AURKB): 0% | %Inh (AURKC): 8% | %Inh (AXL): 0% | %Inh (BIKE): 16% | %Inh (BLK): 25% | %Inh (BMPR1A): 6% | %Inh (BMPR1B): 0% | %Inh (BMPR2): 0% | %Inh (BMX): 1% | %Inh (BRAF): 0% | %Inh (BRK): 7% | %Inh (BRSK1): 0% | %Inh (BRSK2): 0% | %Inh (BTK): 0%

O=C(c1ccc(-c2cc(-c3c[nH]nc3-c3ccccn3)ccn2)cc1)N1CCOCC1 [GW812171]
%Inh (AMPK-alpha2): 22% | %Inh (ANKK1): 14% | %Inh (ARK5): 0% | %Inh (ASK1): 0% | %Inh (ASK2): 0% | %Inh (AURKA): 13% | %Inh (AURKB): 33% | %Inh (AURKC): 0% | %Inh (AXL): 0% | %Inh (BIKE): 0% | %Inh (BLK): 0% | %Inh (BMPR1A): 0% | %Inh (BMPR1B): 11% | %Inh (BMPR2): 16% | %Inh (BMX): 0% | %Inh (BRAF): 32% | %Inh (BRK): 0% | %Inh (BRSK1): 0% | %Inh (BRSK2): 10% | %Inh (BTK): 0%

Cc1cccc(Cn2ccn3c(=O)cc(N4CCOCC4)nc23)c1 [GSK2297542]
%Inh (AMPK-alpha2): 12% | %Inh (ANKK1): 19% | %Inh (ARK5): 12% | %Inh (ASK1): 0% | %Inh (ASK2): 6% | %Inh (AURKA): 15% | %Inh (AURKB): 0% | %Inh (AURKC): 18% | %Inh (AXL): 5% | %Inh (BIKE): 15% | %Inh (BLK): 57% | %Inh (BMPR1A): 0% | %Inh (BMPR1B): 0% | %Inh (BMPR2): 0% | %Inh (BMX): 27% | %Inh (BRAF): 4% | %Inh (BRK): 22% | %Inh (BRSK1): 0% | %Inh (BRSK2): 6% | %Inh (BTK): 0%

O=c1cc(N2CCOCC2)nc2n(Cc3cccc(F)c3)ccn12 [GSK2297430]
%Inh (AMPK-alpha2): 21% | %Inh (ANKK1): 0% | %Inh (ARK5): 7% | %Inh (ASK1): 0% | %Inh (ASK2): 6% | %Inh (AURKA): 0% | %Inh (AURKB): 0% | %Inh (AURKC): 32% | %Inh (AXL): 14% | %Inh (BIKE): 26% | %Inh (BLK): 32% | %Inh (BMPR1A): 0% | %Inh (BMPR1B): 0% | %Inh (BMPR2): 0% | %Inh (BMX): 12% | %Inh (BRAF): 6% | %Inh (BRK): 23% | %Inh (BRSK1): 0% | %Inh (BRSK2): 0% | %Inh (BTK): 0%

CC(C)Oc1ccc2c(-c3ccnc(Nc4ccc(N5CCN(C)CC5)cc4)n3)cnn2n1 [GW696155]
%Inh (AMPK-alpha2): 52% | %Inh (ANKK1): 20% | %Inh (ARK5): 95.5% | %Inh (ASK1): 0% | %Inh (ASK2): 0% | %Inh (AURKA): 98.6% | %Inh (AURKB): 70% | %Inh (AURKC): 75% | %Inh (AXL): 74% | %Inh (BIKE): 99.8% | %Inh (BLK): 23% | %Inh (BMPR1A): 0% | %Inh (BMPR1B): 90.5% | %Inh (BMPR2): 19% | %Inh (BMX): 4% | %Inh (BRAF): 43% | %Inh (BRK): 6% | %Inh (BRSK1): 0% | %Inh (BRSK2): 0% | %Inh (BTK): 20%

COc1cc2ncn(-c3cc(OCc4sccc4Cl)c(C(N)=O)s3)c2cc1OC [GSK448459]
%Inh (AMPK-alpha2): 0% | %Inh (ANKK1): 0% | %Inh (ARK5): 15% | %Inh (ASK1): 0% | %Inh (ASK2): 0% | %Inh (AURKA): 0% | %Inh (AURKB): 12% | %Inh (AURKC): 41% | %Inh (AXL): 10% | %Inh (BIKE): 90% | %Inh (BLK): 32% | %Inh (BMPR1A): 0% | %Inh (BMPR1B): 0% | %Inh (BMPR2): 14% | %Inh (BMX): 0% | %Inh (BRAF): 0% | %Inh (BRK): 11% | %Inh (BRSK1): 37% | %Inh (BRSK2): 45% | %Inh (BTK): 0%

COC(=O)Nc1nc2cc(Oc3ccc(NC(=O)Nc4cc(F)ccc4F)cc3)ccc2[nH]1.Cl [GW701424]
%Inh (AMPK-alpha2): 8% | %Inh (ANKK1): 12% | %Inh (ARK5): 0% | %Inh (ASK1): 13% | %Inh (ASK2): 0% | %Inh (AURKA): 0% | %Inh (AURKB): 94.5% | %Inh (AURKC): 50% | %Inh (AXL): 93.5% | %Inh (BIKE): 3% | %Inh (BLK): 25% | %Inh (BMPR1A): 0% | %Inh (BMPR1B): 0% | %Inh (BMPR2): 24% | %Inh (BMX): 9% | %Inh (BRAF): 53% | %Inh (BRK): 0% | %Inh (BRSK1): 0% | %Inh (BRSK2): 0% | %Inh (BTK): 6%
